Experimental data taken from PubChem BioAssay (NCI).
Compounds without any hit were thinned out: in the full panel of roughly 79,000, 15% have a hit. Activity calls are given as the source filed them. No stated cut-off is given here; in the data, active means growth inhibition above about 70%; inactive means the rest.

Tests used:
[1] = NCI Yeast Anticancer Drug Screen. Data for the rad50 strain (AID 155);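 further: 0% = growth of vehicle-only cultures of the same strain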; details: S. cerevisiae rad50 strain growth inhibition, hits give high values
Summary of the method: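 A DNA repair-deficient yeast mutant serves as the test organism; compound-induced growth inhibition is calculated against vehicle-treated cells.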

[2] = NCI Yeast Anticancer Drug Screen. Data for the mec2-1 strain (AID 157); details: S. cerevisiae mec2-1 strain, hits give high values
Summary of the method: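 mec2-1 yeast strain, carrying an alteration in DNA damage repair or cell cycle control, was exposed to compounds; growth inhibition was measured relative to vehicle-treated controls.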

[3] = NCI Yeast Anticancer Drug Screen. Data for the sgs1 mgt1 strain (AID 161);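 further: 0% = growth of cultures given vehicle only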; details: S. cerevisiae sgs1 mgt1 strain, hits give high values
Summary of the method: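 Compounds are added to genetically altered yeast, and growth is compared with cultures given vehicle alone to give percent inhibition.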

[4] = NCI Yeast Anticancer Drug Screen. Data for the cln2 rad14 strain (AID 165);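 further: 0% = growth equal to vehicle treated cultures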; details: S. cerevisiae cln2 rad14 strain, hits give high values
Summary of the method: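 Yeast carrying cln2 and rad14 alterations (cell cycle control and DNA damage repair) were exposed to compounds. Growth inhibition was measured against vehicle-treated controls.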

[5] = NCI Yeast Anticancer Drug Screen. Data for the bub3 strain (AID 167); details: S. cerevisiae bub3 mutant strain, hits give high values
Summary of the method: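 Inhibition values come from growth of compound-treated mutant yeast normalised to vehicle-treated controls.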

[6] = NCI Yeast Anticancer Drug Screen. Data for the mlh1 rad18 strain (AID 175); details: S. cerevisiae mlh1 rad18 strain growth inhibition, hits give high values
Summary of the method: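 Growth inhibition of the yeast strain was measured after compound exposure and expressed relative to vehicle-treated controls. The strain carries defined defects in DNA damage repair.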

[7] = at 5.0 µM (retest, dose inferred, filed as 0.5)
[8] = at 50.0 µM (retest, dose inferred, filed as 5.0)

Measured: growth inhibition

O=C(O)c1nc2cc(C(F)(F)F)ccc2nc1Nc1ccc(F)cc1
inactive: [1]; [7] 32% | [1]; [8] 64% | [1]; at 50.0 µM 64% | [2]; [7] 23% | [2]; [8] 66% | [2]; at 50.0 µM 68.2% | [3]; [7] 23% | [3]; [8] 60% | [4]; [7] 20% | [4]; [8] 57% | [5]; [7] 31% | [5]; [8] 60% | [6]; [7] 30% | [6]; at 50.0 µM 42.9%
active: [3]; at 50.0 µM 74.7% | [4]; at 50.0 µM 79.7% | [5]; at 50.0 µM 74.7% | [6]; [8] 75%

CC(=O)c1c2c(cc3c1CC1(Cc4cc5c(cc4C1)C(=O)CCC5)C3)CCCC2 (centres undefined)
inactive: [1]; [7] 34% | [1]; [8] 32% | [1]; at 50.0 µM -15.8% | [2]; [7] 23% | [2]; [8] 25% | [2]; at 50.0 µM -16% | [3]; [7] 22% | [3]; [8] 27% | [3]; at 50.0 µM 8.95% | [4]; [7] 22% | [4]; [8] 30% | [4]; at 50.0 µM 8.4% | [5]; [7] 32% | [5]; [8] 33% | [5]; at 50.0 µM 6.25% | [6]; [7] 28% | [6]; [8] 29% | [6]; at 50.0 µM 13.8%

O=C(C(=O)n1ncc(Cl)c(Cl)c1=O)n1ncc(Cl)c(Cl)c1=O
inactive: [1]; [7] 5% | [1]; [8] 7% | [1]; at 50.0 µM 18.6% | [2]; [7] -5% | [2]; [8] 10% | [3]; [7] 5% | [3]; [8] 8% | [3]; at 50.0 µM 44.9% | [4]; [7] -6% | [4]; [8] -15% | [4]; at 50.0 µM 13.8% | [5]; [7] -2% | [5]; [8] -1% | [5]; at 50.0 µM 36.9% | [6]; [7] 0% | [6]; [8] 3% | [6]; at 50.0 µM 65.9%
active: [2]; at 50.0 µM 70.9%

COC(=O)C1(OC(=O)CCC(=O)O)C(=O)NC2=C1C(=O)c1ccccc1C2=O (centres undefined)
active: [1]; at 50.0 µM 75.8%
inactive: [1]; [7] 1% | [1]; [8] 9% | [2]; [7] 2% | [2]; [8] -58% | [2]; at 50.0 µM 12% | [3]; [7] 2% | [3]; [8] 13% | [3]; at 50.0 µM 47.8% | [4]; [7] 2% | [4]; [8] 6% | [4]; at 50.0 µM 38.5% | [5]; [7] -42% | [5]; [8] 16% | [5]; at 50.0 µM 32.9% | [6]; [7] 1% | [6]; [8] 17% | [6]; at 50.0 µM 47.2%

NS(=O)(=O)c1ccc(NC(=S)/N=C/c2c(O)c3ccccc3[nH]c2=O)cc1
inactive: [1]; [7] 20% | [1]; [8] 55% | [1]; at 50.0 µM 22.4% | [2]; [7] 17% | [2]; [8] 26% | [2]; at 50.0 µM -0.65% | [3]; [7] -29% | [3]; [8] 0% | [3]; at 50.0 µM 25.4% | [4]; [7] 3% | [4]; [8] 7% | [4]; at 50.0 µM -4.25% | [5]; [7] -10% | [5]; [8] -8% | [5]; at 50.0 µM -11.8% | [6]; [7] 21% | [6]; [8] 30% | [6]; at 50.0 µM 27.4%

O=S(=O)(N=S(c1ccc(Cl)cc1)c1ccc(Cl)cc1)c1ccccc1
inactive: [1]; [7] 0% | [1]; [8] 10% | [1]; at 50.0 µM 49.2% | [2]; [7] -8% | [2]; [8] 5% | [2]; at 50.0 µM -14.4% | [3]; [7] -1% | [3]; [8] 12% | [3]; at 50.0 µM 4.5% | [4]; [7] 9% | [4]; [8] 28% | [4]; at 50.0 µM -32.4% | [5]; [7] 5% | [5]; [8] 19% | [5]; at 50.0 µM 27.2% | [6]; [7] 0% | [6]; [8] 10% | [6]; at 50.0 µM 12.8%

CC(C)OC(=O)Oc1c(Cl)c(Cl)c(Cl)c(Cl)c1Cl
inactive: [1]; [7] -3% | [1]; at 50.0 µM 62% | [2]; [7] 0% | [2]; at 50.0 µM 50.6% | [3]; [7] -2% | [3]; at 50.0 µM 55% | [4]; [7] 5% | [4]; at 50.0 µM 15.9% | [5]; [7] 2% | [6]; [7] -1% | [6]; at 50.0 µM 56.8%
active: [1]; [8] 97% | [2]; [8] 99% | [3]; [8] 98% | [4]; [8] 98% | [5]; [8] 99% | [5]; at 50.0 µM 74.4% | [6]; [8] 96%

CCOc1ccc(N=Nc2c(C)nn(C(=S)SC)c2OCC)cc1
active: [1]; at 50.0 µM 99.3% | [2]; at 50.0 µM 99.7% | [3]; [8] 74% | [3]; at 50.0 µM 99.2% | [4]; at 50.0 µM 99.5% | [5]; [8] 72% | [5]; at 50.0 µM 99.3% | [6]; [8] 73% | [6]; at 50.0 µM 99.5%
inactive: [1]; [7] 10% | [1]; [8] 54% | [2]; [7] -7% | [2]; [8] 61% | [3]; [7] 4% | [4]; [7] -13% | [4]; [8] 27% | [5]; [7] -17% | [6]; [7] -24%
